Data as given in the supplement of paper PMC10849652.
About 7,900 targets were measured; listed, in parts, are those with a hit and a random draw of the rest. About 0.6% of all pairs of compound and target were hits. A number with no mark means an inactive call.

Key:
Experiment in all cases: log2 fold change, soluble protein after heating vs DMSO (PISA); higher = thermal stabilisation; K562 cells, 10 uM, 30 min; active = over 0.2 and 3.5 SD of the protein, either way, in both replicates (recomputed)
[1] = biological target: ZEB2 (UniProt O60315)
Method in brief: (§1)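 Quantification of soluble protein used TMTpro 16plex LC-MS/MS, with channel sums equalised. Samples were the supernatant after 21,000xg for 90 min of pooled aliquots from K562 cells (2×10^6 cells/mL) treated with 10 μM compound for 30 min, heated for 3 min over 48°C-58°C, and extracted in PBS with 0.5% NP-40 at 4°C. Values, from duplicates, describe thermal stability against control samples on a log2 fold-change scale.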

[2] = biological target: ZER1 (UniProt Q7Z7L7)
Method in brief: as §1

[3] = biological target: ZFAND5 (UniProt O76080)
Method in brief: as §1

[4] = biological target: ZFAND6 (UniProt Q6FIF0)
Method in brief: as §1

[5] = biological target: ZFP91 (UniProt Q96JP5)
Method in brief: as §1

[6] = biological target: ZFPL1 (UniProt O95159)
Method in brief: as §1

[7] = biological target: ZMAT2 (UniProt Q96NC0)
Method in brief: as §1

[8] = biological target: ZMYM1 (UniProt Q5SVZ6)
Method in brief: as §1

[9] = biological target: ZMYM3 (UniProt Q14202)
Method in brief: as §1

[10] = biological target: ZNF143 (UniProt P52747)
Method in brief: as §1

[11] = biological target: ZNF217 (UniProt O75362)
Method in brief: as §1

[12] = biological target: ZNF239 (UniProt Q16600)
Method in brief: as §1

[13] = biological target: ZNF277 (UniProt Q9NRM2)
Method in brief: as §1

[14] = biological target: ZNF512 (UniProt Q96ME7)
Method in brief: as §1

[15] = biological target: ZNF579 (UniProt Q8NAF0)
Method in brief: as §1

[16] = biological target: ZNF609 (UniProt O15014)
Method in brief: as §1

[17] = biological target: ZNF622 (UniProt Q969S3)
Method in brief: as §1

[18] = biological target: ZRANB2 (UniProt O95218)
Method in brief: as §1

[19] = biological target: ZNF511 isoform 1 (UniProt Q8NB15)
Method in brief: as §1

[20] = biological target: ZNF580 (UniProt Q9UK33)
Method in brief: as §1

Chain of ZNF622 (Q969S3 whole entry, looked up): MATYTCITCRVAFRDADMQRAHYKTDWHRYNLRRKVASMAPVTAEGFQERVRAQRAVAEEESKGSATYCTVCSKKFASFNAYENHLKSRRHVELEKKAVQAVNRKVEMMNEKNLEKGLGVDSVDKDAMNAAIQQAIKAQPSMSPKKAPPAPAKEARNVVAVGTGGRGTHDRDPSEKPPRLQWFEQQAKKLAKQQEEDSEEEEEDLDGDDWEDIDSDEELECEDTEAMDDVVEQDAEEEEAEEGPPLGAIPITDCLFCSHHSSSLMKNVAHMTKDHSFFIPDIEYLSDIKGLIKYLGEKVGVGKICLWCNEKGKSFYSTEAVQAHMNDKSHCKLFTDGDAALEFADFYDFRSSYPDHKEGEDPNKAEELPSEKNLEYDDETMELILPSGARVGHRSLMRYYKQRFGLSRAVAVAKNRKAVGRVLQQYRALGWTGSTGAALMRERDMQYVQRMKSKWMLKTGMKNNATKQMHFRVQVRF
Chain of ZMYM1 (Q5SVZ6 whole entry, looked up): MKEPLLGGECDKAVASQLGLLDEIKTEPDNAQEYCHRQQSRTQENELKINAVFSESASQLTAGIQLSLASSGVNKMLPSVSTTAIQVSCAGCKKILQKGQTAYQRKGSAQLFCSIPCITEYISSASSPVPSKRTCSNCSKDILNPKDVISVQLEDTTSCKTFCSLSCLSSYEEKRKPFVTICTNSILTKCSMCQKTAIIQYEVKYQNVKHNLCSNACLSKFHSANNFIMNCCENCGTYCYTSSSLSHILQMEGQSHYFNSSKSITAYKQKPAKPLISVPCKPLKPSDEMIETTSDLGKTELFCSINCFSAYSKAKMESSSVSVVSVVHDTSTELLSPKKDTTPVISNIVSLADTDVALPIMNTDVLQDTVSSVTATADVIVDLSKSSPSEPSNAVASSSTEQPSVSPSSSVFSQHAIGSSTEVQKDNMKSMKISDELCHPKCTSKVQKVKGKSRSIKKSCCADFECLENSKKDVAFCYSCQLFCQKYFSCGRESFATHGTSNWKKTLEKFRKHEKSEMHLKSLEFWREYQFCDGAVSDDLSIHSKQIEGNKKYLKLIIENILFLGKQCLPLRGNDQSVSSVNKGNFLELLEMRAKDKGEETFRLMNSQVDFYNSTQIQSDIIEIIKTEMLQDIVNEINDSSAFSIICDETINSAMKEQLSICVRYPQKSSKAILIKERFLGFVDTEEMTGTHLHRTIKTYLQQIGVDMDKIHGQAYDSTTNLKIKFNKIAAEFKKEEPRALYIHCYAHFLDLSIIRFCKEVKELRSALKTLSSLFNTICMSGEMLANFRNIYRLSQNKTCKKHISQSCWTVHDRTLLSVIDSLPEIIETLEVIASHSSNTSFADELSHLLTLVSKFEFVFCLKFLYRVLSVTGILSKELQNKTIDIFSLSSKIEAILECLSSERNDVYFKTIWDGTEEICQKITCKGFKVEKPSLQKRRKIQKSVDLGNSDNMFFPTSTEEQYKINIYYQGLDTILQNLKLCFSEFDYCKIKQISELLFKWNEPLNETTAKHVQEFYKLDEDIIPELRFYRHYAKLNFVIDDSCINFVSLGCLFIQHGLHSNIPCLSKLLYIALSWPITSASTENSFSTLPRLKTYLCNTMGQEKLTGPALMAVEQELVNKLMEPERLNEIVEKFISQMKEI
Chain of ZNF579 (Q8NAF0 whole entry, looked up): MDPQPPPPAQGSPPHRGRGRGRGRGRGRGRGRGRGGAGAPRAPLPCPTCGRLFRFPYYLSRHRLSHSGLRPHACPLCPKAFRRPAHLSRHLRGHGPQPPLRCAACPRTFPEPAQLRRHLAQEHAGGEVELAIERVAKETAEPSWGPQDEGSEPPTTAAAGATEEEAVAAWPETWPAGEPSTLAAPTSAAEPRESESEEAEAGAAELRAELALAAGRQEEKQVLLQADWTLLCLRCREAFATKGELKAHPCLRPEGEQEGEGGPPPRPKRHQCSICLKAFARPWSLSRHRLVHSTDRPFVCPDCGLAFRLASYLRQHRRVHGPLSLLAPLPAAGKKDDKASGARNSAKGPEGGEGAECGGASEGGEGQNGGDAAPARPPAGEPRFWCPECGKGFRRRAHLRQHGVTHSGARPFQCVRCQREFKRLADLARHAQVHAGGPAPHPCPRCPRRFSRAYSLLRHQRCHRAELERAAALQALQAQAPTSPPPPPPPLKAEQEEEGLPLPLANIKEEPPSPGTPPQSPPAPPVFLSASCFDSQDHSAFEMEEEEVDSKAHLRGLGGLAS
Chain of ZNF511 isoform 1 (Q8NB15 whole entry, looked up, canonical isoform): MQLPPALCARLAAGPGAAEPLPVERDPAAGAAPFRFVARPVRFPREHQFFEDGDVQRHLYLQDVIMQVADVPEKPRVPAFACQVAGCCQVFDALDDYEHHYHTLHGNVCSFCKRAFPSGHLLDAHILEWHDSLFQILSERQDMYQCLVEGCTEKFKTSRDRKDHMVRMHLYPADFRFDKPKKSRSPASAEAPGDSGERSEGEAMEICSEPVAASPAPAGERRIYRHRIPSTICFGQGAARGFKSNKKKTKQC
Chain of ZMAT2 (Q96NC0 whole entry, looked up): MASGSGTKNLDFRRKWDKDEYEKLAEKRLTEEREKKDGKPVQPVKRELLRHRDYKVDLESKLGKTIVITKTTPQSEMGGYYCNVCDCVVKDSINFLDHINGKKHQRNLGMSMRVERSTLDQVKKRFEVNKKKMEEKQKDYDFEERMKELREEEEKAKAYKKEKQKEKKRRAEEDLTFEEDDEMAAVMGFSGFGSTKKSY
Chain of ZNF239 (Q16600 whole entry, looked up): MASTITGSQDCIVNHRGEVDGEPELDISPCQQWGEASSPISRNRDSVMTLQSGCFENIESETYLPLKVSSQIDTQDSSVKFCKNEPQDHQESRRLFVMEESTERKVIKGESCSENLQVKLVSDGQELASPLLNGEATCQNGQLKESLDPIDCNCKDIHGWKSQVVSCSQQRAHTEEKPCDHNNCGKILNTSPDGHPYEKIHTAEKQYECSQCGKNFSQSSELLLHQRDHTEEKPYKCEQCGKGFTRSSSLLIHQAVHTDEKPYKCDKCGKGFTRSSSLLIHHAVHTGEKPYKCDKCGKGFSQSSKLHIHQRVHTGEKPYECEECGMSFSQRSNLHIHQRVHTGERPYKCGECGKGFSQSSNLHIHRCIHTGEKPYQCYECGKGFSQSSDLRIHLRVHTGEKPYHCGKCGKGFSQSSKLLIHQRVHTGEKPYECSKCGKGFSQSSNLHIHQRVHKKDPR
Chain of ZNF143 (P52747 whole entry, looked up): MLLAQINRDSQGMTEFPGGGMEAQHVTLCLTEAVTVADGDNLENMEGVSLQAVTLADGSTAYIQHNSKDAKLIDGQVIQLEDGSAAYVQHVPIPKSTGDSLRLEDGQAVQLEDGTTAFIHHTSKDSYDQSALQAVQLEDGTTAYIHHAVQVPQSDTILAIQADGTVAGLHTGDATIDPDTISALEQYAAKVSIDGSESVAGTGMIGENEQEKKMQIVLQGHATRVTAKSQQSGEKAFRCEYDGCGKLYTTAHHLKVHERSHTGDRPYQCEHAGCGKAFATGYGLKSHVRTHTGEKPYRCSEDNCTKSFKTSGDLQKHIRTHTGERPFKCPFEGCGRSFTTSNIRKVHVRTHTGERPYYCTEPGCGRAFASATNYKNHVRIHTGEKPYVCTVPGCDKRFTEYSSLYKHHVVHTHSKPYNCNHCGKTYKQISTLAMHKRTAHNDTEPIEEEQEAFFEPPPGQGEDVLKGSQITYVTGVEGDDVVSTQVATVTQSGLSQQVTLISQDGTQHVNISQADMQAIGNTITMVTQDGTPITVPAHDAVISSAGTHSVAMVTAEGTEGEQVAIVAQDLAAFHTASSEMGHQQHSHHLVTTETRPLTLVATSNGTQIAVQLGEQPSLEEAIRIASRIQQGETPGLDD
Chain of ZNF580 (Q9UK33 whole entry, looked up): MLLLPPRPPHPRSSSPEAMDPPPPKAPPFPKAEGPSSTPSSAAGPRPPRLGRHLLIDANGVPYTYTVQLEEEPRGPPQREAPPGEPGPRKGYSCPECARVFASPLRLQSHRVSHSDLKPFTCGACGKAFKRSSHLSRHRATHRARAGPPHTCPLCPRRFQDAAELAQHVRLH
Chain of ZFAND6 (Q6FIF0 whole entry, looked up): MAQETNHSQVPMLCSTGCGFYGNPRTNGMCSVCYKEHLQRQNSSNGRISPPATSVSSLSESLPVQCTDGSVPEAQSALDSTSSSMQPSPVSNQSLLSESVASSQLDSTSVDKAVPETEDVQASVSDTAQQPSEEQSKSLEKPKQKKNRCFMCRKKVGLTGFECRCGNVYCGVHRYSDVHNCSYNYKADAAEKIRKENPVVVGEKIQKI
Chain of ZNF277 (Q9NRM2 whole entry, looked up): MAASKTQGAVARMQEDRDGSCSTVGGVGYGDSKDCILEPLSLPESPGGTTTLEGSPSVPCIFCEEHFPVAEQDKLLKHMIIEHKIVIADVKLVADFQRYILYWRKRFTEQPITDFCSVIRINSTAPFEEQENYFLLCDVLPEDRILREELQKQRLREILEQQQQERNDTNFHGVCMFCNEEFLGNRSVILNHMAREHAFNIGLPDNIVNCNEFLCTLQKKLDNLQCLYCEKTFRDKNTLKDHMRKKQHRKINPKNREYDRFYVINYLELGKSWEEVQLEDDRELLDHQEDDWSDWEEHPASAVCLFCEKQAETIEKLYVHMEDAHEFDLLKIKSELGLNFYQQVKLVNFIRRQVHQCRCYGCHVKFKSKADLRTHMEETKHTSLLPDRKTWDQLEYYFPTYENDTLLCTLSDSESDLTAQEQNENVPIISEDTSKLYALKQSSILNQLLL
Chain of ZRANB2 (O95218 whole entry, looked up): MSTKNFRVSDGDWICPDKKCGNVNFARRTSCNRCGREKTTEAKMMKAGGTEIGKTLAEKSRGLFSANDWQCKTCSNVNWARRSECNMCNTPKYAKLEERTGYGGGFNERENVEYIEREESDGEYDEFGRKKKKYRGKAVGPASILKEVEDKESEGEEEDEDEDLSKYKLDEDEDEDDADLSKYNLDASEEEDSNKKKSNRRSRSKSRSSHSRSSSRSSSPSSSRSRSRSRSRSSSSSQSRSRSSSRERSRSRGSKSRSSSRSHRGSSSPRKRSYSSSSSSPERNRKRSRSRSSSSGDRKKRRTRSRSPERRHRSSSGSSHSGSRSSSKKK

Compound | log2 fold change [1] | log2 fold change [2] | log2 fold change [3] | log2 fold change [4] | log2 fold change [5] | log2 fold change [6] | log2 fold change [7] | log2 fold change [8] | log2 fold change [9] | log2 fold change [10] | log2 fold change [11] | log2 fold change [12] | log2 fold change [13] | log2 fold change [14] | log2 fold change [15] | log2 fold change [16] | log2 fold change [17] | log2 fold change [18] | log2 fold change [19] | log2 fold change [20]
CCN(CC)Cc1ccc2cc(COC(=O)Nc3ccc(C(=O)NO)cc3)ccc2c1 [givinostat] | 0.193 | 0.117 | -0.016 | 0.017 | 0.009 | -0.09 | -0.008 | 0.12 | 0.002 | -0.022 | 0.037 | -0.226 | 0.199 | 0.112 | 0.042 | 0.063 | -0.004 | -0.029 | – | –
NC1(Cc2ccc(Cl)cc2)CCN(c2ncnc3[nH]ccc23)CC1 | -0.149 | 0.043 | 0.119 | 0.038 | -0.042 | 0.071 | 0.058 | 0.052 | 0.117 | 0.085 | 0.197 | 0.117 | -0.319 | – | -0.064 | -0.115 | -0.263 (active) | 0.014 | 0.079 | 0.183
CN(CCOc1ccc(C[C@@H]2SC(=O)NC2=O)cc1)c1ccccn1 (racemic) [rosiglitazone] | 0.078 | 0.103 | -0.001 | -0.015 | -0.101 | -0.03 | -0.019 | 0.029 | 0.001 | -0.037 | 0.047 | 0.17 | 0.011 | – | -0.021 | 0.027 | 0.027 | -0.055 | 0.085 | –
Oc1cc(-c2nc(-c3ccccc3)[nH]c2-c2ccncc2)ccc1Cl | -0.053 | 0.012 | -0.024 | -0.006 | -0.06 | -0.119 | -0.042 | -0.101 | -0.033 | 0.093 | -0.014 | 0.044 | -0.004 | – | -0.025 | 0.01 | 0.016 | -0.073 | 0.018 | –
CC(C)C[C@@H](C=O)NC(=O)[C@H](CC(C)C)NC(=O)[C@H](CC(C)C)NC(=O)OCc1ccccc1 | 0.131 | 0.039 | 0.007 | 0.119 | 0 | 0.038 | 0.049 | 0.006 | 0.09 | -0.119 | 0.024 | 0.045 | 0.137 | – | -0.271 | 0.031 | -0.036 | -0.027 | 0.195 | –
C=CC(=O)N1CCC[C@@H](n2nc(-c3ccc(Oc4ccccc4)cc3)c3c(N)ncnc32)C1 [ibrutinib] | 0.029 | 0.001 | 0.03 | 0.006 | 0 | 0.087 | 0.025 | 0.066 | 0.03 | 0.01 | -0.028 | 0.165 | -0.028 | – | -0.024 | -0.024 | -0.003 | 0.013 | 0.047 | –
CN1CCN(CCOc2cc(OC3CCOCC3)c3c(Nc4c(Cl)ccc5c4OCO5)ncnc3c2)CC1 [saracatinib] | 0.008 | 0.013 | 0.08 | -0.035 | 0.036 | 0.016 | 0.026 | -0.024 | 0.098 | 0.094 | -0.083 | 0.052 | -0.276 | – | -0.025 | 0.047 | -0.005 | 0.044 | – | 0.108
Cc1ccc(-n2nc(C(C)(C)C)cc2NC(=O)Nc2ccc(OCCN3CCOCC3)c3ccccc23)cc1 [doramapimod] | 0.032 | -0.163 | 0.106 | 0.017 | 0.109 | -0.098 | -0.024 | 0.003 | -0.009 | 0.01 | -0.027 | 0.069 | 0.123 | – | 0.11 | 0.036 | 0.009 | -0.014 | – | 0.165
CC(C)N(C[C@H]1O[C@@H](n2cnc3c(N)ncnc32)[C@H](O)[C@@H]1O)[C@H]1C[C@@H](CCc2nc3cc(C(C)(C)C)ccc3[nH]2)C1 [pinometostat] | 0.06 | 0.098 | -0.047 | -0.048 | 0.136 | -0.11 | -0.037 | 0.001 | -0.011 | 0.014 | 0.002 | -0.008 | 0.267 | – | 0.02 | 0.03 | 0.014 | 0.012 | – | -0.072
CCN(CCCOc1ccc2c(Nc3cc(CC(=O)Nc4cccc(F)c4)[nH]n3)ncnc2c1)CCOP(=O)(O)O [barasertib] | 0.117 | 0.034 | -0.013 | 0.04 | -0.105 | -0.032 | -0.047 | 0.022 | -0.076 | 0.01 | 0.03 | -0.034 | 0.026 | – | 0.037 | 0.039 | -0.001 | -0.01 | -0.041 | –
CNC(=O)c1ccccc1Nc1nc(Nc2ccc(N3CCOCC3)cc2OC)ncc1Cl | -0.07 | -0.164 | -0.141 | -0.015 | -0.016 | 0.061 | -0.018 | -0.082 | 0 | -0.084 | -0.029 | -0.055 | 0.009 | 0.151 | -0.019 | -0.057 | 0.045 | 0.002 | – | –
Cc1cc(SCc2sc(-c3ccc(C(F)(F)F)cc3)nc2C)ccc1OCC(=O)O | 0.089 | 0.055 | -0.079 | -0.038 | 0.042 | 0.025 | -0.048 | 0.032 | -0.011 | 0.028 | 0.112 | -0.172 | 0.152 | – | -0.009 | -0.134 | -0.009 | -0.086 | – | -0.301
Cn1cc(-c2ccc3nnc(C(F)(F)c4ccc5ncccc5c4)n3n2)cn1 | -0.135 | -0.024 | -0.036 | -0.009 | -0.073 | -0.03 | -0.051 | 0.05 | -0.246 (active) | 0.041 | -0.01 | -0.102 | -0.064 | – | 0.002 | -0.286 | 0.024 | 0.036 | -0.132 | –
CC(C)(C)Cn1c(N)nc2ccc(-c3[nH]c(C(C)(C)C)nc3-c3ccc(F)cc3)nc21 [ralimetinib] | -0.075 | 0.089 | 0.024 | -0.048 | -0.033 | 0.152 | -0.024 | 0.078 | -0.07 | 0.112 | -0.012 | -0.07 | 0.116 | – | 0.032 | -0.053 | -0.019 | -0.014 | 0.074 | –
Cc1cccc(-c2[nH]c(C(C)(C)C)nc2-c2ccc3nccnc3c2)n1 | 0.031 | -0.248 | 0.007 | -0.088 | -0.069 | 0.032 | 0.088 | 0.042 | -0.038 | 0.021 | 0.01 | 0.013 | -0.107 | – | -0.073 | 0.014 | 0.008 | -0.05 | – | -0.183
Cc1ccc(C(=O)N(CCCN)[C@@H](c2nc3cc(Cl)ccc3c(=O)n2Cc2ccccc2)C(C)C)cc1 [ispinesib] | 0.05 | 0.153 | -0.07 | -0.082 | -0.227 | 0.236 | 0.042 | -0.122 | -0.013 | -0.038 | -0.064 | -0.074 | -0.27 | – | 0.029 | 0.014 | 0.062 | 0.005 | 0.296 | –
